Common to all, as to assay: DAPPL (digital affinity profiling via proximity ligation, sequencing); 10 mM Tris-HCl pH 7.5, 50 mM NaCl, 1 mM DTT, 4% glycerol, room temperature, 30 min; GST-TFs on glutathione beads, 16-mer random dsDNA library, 0.1% formaldehyde crosslink after washing; high values mean tight binding
One experiment concerns the target T1, FEV (Homo sapiens, UniProt Q99581 1-238).
T1 sequence: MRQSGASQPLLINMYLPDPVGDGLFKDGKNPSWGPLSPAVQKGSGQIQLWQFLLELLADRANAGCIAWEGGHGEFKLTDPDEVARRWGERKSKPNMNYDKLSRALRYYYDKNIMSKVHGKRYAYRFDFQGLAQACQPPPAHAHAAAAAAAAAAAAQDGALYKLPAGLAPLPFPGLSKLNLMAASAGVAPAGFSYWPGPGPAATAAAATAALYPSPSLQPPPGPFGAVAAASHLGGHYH
The settings on record: protein: recombinant; tags: N-terminal GST; dsDNA, one strand shown. A digest of the protocol: (§1)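 Yeast served to express human transcription factors as GST fusions, which were then captured on glutathione beads and labelled with DNA barcodes. Pooled with a tag-only sample, they were incubated with 200 nmole of a 16-mer random double-stranded DNA library for 30 min at room temperature in Tris/NaCl/DTT/glycerol buffer, washed, crosslinked with 0.1% formaldehyde, ligated by proximity, amplified by PCR and sequenced. Dividing each hexamer's read frequency for a factor by its frequency for the tag-only sample gives the binding signal.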

For the next experiment, the target named is ETV5 (Homo sapiens, UniProt P41161 1-510). The settings on record: protein: recombinant; tags: N-terminal GST; dsDNA, one strand shown. In short, it runs like this: as §1
ETV5, sequence (P41161 whole entry): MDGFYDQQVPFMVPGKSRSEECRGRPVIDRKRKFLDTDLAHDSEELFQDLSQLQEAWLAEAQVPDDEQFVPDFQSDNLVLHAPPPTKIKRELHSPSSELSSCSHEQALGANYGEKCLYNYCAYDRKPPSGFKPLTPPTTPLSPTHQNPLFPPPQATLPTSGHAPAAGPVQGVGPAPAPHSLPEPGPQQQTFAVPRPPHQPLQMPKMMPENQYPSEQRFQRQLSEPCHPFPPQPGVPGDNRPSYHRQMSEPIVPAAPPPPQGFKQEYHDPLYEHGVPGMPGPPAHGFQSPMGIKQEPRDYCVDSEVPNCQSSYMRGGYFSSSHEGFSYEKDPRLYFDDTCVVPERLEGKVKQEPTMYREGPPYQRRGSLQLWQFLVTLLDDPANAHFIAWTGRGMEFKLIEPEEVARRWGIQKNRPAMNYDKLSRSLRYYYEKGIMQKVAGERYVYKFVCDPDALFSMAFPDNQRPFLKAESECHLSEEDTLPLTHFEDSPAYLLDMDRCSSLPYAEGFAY
The target in a further experiment is HSF1 (Homo sapiens, UniProt Q00613 1-529). The settings on record: protein: recombinant; tags: N-terminal GST; chain copies: 3; dsDNA, one strand shown. A digest of the protocol: as §1
HSF1, sequence (Q00613 whole entry): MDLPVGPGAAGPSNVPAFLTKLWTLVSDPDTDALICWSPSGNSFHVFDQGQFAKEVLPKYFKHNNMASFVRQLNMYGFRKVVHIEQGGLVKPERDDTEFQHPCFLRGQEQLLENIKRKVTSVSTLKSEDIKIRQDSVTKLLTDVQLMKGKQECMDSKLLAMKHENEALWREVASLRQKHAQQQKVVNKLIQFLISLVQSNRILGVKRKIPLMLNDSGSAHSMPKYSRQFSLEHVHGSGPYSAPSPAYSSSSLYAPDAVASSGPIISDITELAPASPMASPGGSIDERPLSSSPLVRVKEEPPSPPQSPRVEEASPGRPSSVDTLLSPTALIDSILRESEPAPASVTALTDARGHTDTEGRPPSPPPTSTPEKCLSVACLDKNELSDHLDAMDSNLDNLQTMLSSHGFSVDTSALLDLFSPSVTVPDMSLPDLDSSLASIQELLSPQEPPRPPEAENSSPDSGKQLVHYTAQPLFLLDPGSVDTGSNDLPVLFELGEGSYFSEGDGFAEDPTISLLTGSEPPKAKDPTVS
A further experiment concerns the target T2, SPIC (Homo sapiens, UniProt Q8N5J4 1-248).
T2 sequence: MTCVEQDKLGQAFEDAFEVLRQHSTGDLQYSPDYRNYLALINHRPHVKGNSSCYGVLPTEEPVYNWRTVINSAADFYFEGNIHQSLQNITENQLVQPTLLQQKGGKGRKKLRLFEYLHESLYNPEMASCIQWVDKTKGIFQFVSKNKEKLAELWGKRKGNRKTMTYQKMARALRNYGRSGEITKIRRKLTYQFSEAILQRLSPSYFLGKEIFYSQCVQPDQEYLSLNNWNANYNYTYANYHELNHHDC
The settings on record: protein: recombinant; tags: N-terminal GST; dsDNA, one strand shown. In short, it runs like this:
as §1

Another experiment addresses ELF4 (Homo sapiens, UniProt Q99607 1-663). The settings on record: protein: recombinant; tags: N-terminal GST; dsDNA, one strand shown. A digest of the protocol: as §1
In a further experiment the target is T3, ELK4 (Homo sapiens, UniProt P28324-2 1-405).
T3 sequence: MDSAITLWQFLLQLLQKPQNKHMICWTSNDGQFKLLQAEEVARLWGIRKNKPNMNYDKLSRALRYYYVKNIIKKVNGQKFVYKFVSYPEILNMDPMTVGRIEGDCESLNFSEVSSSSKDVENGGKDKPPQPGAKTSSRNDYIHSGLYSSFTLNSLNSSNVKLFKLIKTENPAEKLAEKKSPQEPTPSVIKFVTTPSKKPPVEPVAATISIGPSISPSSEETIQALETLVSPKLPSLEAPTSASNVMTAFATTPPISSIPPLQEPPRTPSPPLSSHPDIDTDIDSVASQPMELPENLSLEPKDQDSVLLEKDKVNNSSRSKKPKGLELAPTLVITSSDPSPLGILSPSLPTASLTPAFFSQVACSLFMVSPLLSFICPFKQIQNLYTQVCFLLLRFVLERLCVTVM
The settings on record: protein: recombinant; tags: N-terminal GST; dsDNA, one strand shown. A digest of the protocol: as §1

The target of the next experiment is T4, ETV2 (Homo sapiens, UniProt O00321 1-342).
T4 sequence: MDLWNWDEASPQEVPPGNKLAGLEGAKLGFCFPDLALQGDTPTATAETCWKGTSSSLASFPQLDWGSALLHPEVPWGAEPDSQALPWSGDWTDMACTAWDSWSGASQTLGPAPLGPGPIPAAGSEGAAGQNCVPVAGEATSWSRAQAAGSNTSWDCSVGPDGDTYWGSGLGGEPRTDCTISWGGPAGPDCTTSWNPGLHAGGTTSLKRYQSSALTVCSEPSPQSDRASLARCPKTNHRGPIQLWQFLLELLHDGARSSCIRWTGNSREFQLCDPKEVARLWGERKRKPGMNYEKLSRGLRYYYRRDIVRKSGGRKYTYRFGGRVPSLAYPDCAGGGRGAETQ
The settings on record: protein: recombinant; tags: N-terminal GST; dsDNA, one strand shown. In short, it runs like this:
as §1

In another experiment the target is T5, ELF3 (Homo sapiens, UniProt P78545 1-371).
T5 sequence: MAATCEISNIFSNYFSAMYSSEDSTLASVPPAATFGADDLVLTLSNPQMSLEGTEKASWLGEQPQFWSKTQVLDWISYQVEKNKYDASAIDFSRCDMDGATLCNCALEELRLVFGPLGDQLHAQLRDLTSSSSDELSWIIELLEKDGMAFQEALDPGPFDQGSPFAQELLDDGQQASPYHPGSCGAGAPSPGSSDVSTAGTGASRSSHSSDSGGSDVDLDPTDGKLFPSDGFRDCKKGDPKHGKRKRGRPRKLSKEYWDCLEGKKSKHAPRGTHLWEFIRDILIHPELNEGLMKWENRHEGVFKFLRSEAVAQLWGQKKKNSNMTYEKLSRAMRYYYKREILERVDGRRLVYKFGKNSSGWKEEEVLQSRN
The settings on record: protein: recombinant; tags: N-terminal GST; dsDNA, one strand shown. A digest of the protocol: as §1

The target of another experiment is CRX (Homo sapiens, UniProt O43186 1-299). The settings on record: protein: recombinant; tags: N-terminal GST; dsDNA, one strand shown. A digest of the protocol:
as §1

Another experiment addresses ETV1 (Homo sapiens, UniProt P50549 1-477). The settings on record: protein: recombinant; tags: N-terminal GST; dsDNA, one strand shown. A digest of the protocol:
as §1

The next experiment deals with T6, ERF (Homo sapiens, UniProt P50548 1-548).
T6 sequence: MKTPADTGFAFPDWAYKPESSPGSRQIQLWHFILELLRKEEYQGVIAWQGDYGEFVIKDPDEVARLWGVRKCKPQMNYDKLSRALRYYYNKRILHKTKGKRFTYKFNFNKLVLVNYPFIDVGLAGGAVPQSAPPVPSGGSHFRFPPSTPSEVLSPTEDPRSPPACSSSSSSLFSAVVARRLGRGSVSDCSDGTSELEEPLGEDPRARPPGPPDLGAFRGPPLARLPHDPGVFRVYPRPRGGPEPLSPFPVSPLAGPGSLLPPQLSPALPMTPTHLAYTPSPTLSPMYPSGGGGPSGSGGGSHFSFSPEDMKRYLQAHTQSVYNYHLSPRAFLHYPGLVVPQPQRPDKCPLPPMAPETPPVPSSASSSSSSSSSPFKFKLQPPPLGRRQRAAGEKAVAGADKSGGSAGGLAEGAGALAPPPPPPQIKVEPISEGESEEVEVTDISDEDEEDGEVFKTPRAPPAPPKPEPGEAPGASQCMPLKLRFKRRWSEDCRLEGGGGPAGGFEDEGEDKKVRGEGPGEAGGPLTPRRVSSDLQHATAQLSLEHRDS
The settings on record: protein: recombinant; tags: N-terminal GST; dsDNA, one strand shown. A digest of the protocol: as §1

For a further experiment, the target named is T7, ETV3L (Homo sapiens, UniProt Q6ZN32 1-361).
T7 sequence: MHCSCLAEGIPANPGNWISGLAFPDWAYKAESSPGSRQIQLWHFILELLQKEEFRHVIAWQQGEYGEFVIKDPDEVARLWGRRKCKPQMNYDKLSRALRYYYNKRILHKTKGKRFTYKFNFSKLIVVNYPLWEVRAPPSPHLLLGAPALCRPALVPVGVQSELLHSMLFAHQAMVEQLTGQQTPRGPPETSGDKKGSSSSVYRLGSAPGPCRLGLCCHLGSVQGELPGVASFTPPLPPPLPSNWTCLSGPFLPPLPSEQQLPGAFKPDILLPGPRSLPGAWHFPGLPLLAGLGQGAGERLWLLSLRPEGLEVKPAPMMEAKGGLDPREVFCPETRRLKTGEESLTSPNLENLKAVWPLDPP
The settings on record: protein: recombinant; tags: N-terminal GST; dsDNA, one strand shown. A digest of the protocol:
as §1

The next experiment has as its target T8, ETS2 (Homo sapiens, UniProt P15036 1-469).
T8 sequence: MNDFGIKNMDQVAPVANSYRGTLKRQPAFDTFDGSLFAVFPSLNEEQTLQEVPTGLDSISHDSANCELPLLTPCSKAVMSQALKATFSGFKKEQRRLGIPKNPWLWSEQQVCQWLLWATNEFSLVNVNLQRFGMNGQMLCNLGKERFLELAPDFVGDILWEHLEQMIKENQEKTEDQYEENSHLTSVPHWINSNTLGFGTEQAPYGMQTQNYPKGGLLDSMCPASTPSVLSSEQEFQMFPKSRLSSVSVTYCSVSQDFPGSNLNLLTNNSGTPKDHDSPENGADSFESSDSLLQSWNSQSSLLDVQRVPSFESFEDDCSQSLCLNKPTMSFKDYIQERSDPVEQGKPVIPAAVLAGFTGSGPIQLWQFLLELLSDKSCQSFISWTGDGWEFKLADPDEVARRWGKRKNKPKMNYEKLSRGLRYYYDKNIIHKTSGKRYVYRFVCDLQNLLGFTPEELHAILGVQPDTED
The settings on record: protein: recombinant; tags: N-terminal GST; dsDNA, one strand shown. A digest of the protocol: as §1

A further experiment has as its target T9, SPDEF (Homo sapiens, UniProt O95238 1-335).
T9 sequence: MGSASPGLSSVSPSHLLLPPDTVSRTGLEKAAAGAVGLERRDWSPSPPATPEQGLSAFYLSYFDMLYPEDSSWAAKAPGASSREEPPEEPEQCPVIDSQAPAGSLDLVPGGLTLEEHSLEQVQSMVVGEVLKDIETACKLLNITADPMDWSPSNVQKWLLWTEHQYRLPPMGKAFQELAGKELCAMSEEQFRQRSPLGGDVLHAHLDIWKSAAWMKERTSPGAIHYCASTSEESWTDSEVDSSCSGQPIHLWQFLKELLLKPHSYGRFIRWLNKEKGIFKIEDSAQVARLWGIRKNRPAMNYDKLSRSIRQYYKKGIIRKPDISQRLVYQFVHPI
The settings on record: protein: recombinant; tags: N-terminal GST; dsDNA, one strand shown. A digest of the protocol: as §1

Another experiment addresses T10, ETV7 (Homo sapiens, UniProt Q9Y603 1-341).
T10 sequence: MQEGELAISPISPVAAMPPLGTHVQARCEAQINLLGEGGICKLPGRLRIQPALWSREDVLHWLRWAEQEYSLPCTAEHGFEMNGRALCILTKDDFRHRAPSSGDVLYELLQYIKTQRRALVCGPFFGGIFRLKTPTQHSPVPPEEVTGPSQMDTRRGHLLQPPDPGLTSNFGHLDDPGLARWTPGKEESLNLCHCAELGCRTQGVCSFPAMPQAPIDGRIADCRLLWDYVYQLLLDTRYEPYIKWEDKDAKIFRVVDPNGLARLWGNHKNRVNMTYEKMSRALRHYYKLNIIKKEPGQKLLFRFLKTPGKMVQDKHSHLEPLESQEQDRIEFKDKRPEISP
The settings on record: protein: recombinant; tags: N-terminal GST; dsDNA, one strand shown. In short, it runs like this:
as §1

The target in the next experiment is T11, ELF5 (Homo sapiens, UniProt Q9UKW6-2 1-255).
T11 sequence: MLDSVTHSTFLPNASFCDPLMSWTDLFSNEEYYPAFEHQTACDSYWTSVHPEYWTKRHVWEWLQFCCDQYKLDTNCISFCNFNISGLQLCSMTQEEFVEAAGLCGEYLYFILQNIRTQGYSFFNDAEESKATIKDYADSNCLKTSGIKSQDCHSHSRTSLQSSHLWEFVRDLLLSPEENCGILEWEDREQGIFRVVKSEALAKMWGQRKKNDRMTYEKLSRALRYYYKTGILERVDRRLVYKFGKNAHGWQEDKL
The settings on record: protein: recombinant; tags: N-terminal GST; dsDNA, one strand shown. A digest of the protocol: as §1

The target in a further experiment is T12, ETV3 (Homo sapiens, UniProt P41162-2 1-143).
T12 sequence: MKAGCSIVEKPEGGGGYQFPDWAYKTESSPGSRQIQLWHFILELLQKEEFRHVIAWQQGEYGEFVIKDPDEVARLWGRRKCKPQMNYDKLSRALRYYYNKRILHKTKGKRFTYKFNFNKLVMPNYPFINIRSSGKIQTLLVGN
The settings on record: protein: recombinant; tags: N-terminal GST; dsDNA, one strand shown. In short, it runs like this:
as §1

The target of the next experiment is ETV6 (Homo sapiens, UniProt P41212 1-452). The settings on record: protein: recombinant; tags: N-terminal GST; dsDNA, one strand shown. In short, it runs like this:
as §1

ETV1, sequence (P50549 whole entry): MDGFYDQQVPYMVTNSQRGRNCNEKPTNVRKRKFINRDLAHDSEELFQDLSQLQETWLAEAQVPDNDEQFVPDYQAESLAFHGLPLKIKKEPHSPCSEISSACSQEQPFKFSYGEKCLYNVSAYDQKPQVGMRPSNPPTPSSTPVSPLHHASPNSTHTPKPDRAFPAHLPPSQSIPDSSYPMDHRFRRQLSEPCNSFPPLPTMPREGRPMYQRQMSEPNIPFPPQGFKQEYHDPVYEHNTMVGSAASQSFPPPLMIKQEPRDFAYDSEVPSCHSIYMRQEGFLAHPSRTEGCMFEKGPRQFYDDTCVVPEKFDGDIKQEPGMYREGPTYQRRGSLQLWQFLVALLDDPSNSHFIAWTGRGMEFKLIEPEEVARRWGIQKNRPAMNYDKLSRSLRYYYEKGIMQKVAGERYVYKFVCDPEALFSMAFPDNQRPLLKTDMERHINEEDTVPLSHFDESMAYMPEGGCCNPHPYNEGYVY
CRX, sequence (O43186 whole entry): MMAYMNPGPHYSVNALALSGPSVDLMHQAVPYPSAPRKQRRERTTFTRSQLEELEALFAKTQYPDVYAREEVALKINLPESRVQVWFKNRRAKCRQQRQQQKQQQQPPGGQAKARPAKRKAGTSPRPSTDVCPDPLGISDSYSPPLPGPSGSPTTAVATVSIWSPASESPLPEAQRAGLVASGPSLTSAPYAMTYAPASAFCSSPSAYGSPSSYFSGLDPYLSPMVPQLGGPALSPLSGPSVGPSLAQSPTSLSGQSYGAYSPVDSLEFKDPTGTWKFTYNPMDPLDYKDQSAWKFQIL
ELF4, sequence (Q99607 whole entry): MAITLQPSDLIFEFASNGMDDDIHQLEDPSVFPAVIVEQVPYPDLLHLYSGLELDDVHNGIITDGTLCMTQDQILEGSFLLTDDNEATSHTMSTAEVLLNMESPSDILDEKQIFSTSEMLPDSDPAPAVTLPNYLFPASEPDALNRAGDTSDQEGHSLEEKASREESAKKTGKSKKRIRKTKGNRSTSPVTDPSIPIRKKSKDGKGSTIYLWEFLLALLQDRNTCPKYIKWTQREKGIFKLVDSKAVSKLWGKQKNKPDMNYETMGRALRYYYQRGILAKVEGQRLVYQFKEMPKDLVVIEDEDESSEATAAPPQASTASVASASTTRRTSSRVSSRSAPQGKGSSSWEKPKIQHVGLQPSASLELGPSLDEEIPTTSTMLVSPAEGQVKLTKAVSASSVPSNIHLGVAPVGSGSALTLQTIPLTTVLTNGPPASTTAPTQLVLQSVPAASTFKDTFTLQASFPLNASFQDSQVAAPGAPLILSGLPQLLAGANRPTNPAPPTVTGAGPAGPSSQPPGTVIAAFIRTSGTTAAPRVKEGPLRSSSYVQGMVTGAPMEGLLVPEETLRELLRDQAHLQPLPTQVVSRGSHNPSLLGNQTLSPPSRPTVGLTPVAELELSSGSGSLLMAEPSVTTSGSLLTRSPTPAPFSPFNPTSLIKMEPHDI
ETV6, sequence (P41212 whole entry): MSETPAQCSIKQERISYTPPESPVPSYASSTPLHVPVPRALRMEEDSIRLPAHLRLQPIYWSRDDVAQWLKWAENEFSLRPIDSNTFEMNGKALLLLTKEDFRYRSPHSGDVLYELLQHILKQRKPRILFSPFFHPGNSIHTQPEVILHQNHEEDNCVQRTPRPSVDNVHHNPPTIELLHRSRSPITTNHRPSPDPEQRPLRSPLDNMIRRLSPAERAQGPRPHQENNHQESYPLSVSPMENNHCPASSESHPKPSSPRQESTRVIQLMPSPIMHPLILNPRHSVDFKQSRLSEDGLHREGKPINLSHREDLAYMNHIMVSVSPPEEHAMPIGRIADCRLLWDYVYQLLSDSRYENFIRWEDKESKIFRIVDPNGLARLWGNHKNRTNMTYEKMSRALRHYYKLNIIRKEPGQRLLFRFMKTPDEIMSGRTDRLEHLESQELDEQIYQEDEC

On to TACCTT, for which the binding signal with FEV was 1.34 fold enrichment (6-mer frequency, TF over GST control); with ETV5, 1.4 fold enrichment (6-mer frequency, TF over GST control); with HSF1, 1.3 fold enrichment (6-mer frequency, TF over GST control); in the experiment with SPIC, 1.3 fold enrichment (6-mer frequency, TF over GST control); in the experiment with ELF4, 1.38 fold enrichment (6-mer frequency, TF over GST control); in the experiment with ELK4, 1.46 fold enrichment (6-mer frequency, TF over GST control). For the same sequence, the binding signal with ETV2 was 1.6 fold enrichment (6-mer frequency, TF over GST control); with ELF3, 1.31 fold enrichment (6-mer frequency, TF over GST control); with CRX, 1.55 fold enrichment (6-mer frequency, TF over GST control); with ETV1 it was 1.5 fold enrichment (6-mer frequency, TF over GST control); with ERF, 1.51 fold enrichment (6-mer frequency, TF over GST control); with ETV3L, 1.34 fold enrichment (6-mer frequency, TF over GST control). Besides, the binding signal with ETS2 is 1.44 fold enrichment (6-mer frequency, TF over GST control); with SPDEF, 1.39 fold enrichment (6-mer frequency, TF over GST control); in the experiment with ETV7, 1.37 fold enrichment (6-mer frequency, TF over GST control); with ELF5, 1.49 fold enrichment (6-mer frequency, TF over GST control); in the experiment with ETV3 it was 1.29 fold enrichment (6-mer frequency, TF over GST control); with ETV6, 1.5 fold enrichment (6-mer frequency, TF over GST control).

The record behind these values is article PMC7862700, “An all-to-all approach to the identification of sequence-specific readers for epigenetic DNA modifications on cytosine”.
